Results reported in PubChem BioAssay (NCATS).
Results filed as inconclusive are left out. Active and inactive are the calls of the source. Calls follow the shape of the dose curve; as a rule, active = well fitted curve in the direction sought with a large enough effect; inconclusive = small, poorly fitted or top-dose-only effect, or another doubt; inactive = no such curve, though single readings can be large; an effect the other way counts as inactive or inconclusive.

What was measured:
[1] = qHTS of pediatric cancer cell lines to identify multiple opportunities for drug repurposing: Primary screen for SK-N-MC cells (AID 1347093); also: potency is read from the fitted curve at half-maximal effect
Outline: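 Metabolically active cells were quantified by ATP-dependent luminescence (CellTiter-Glo, 15 min at room temperature) following 48 h treatment. Cells had been plated at 500-1,000 per well and settled for 5 h beforehand.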

[2] = qHTS of pediatric cancer cell lines to identify multiple opportunities for drug repurposing: Primary screen for BT-37 cells (AID 1347094); also: potency is read from the fitted curve at half-maximal effect
Outline: (§1)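 Primary screen of approved and investigational compounds on cells in growth media at 37 degrees C, 5% CO2. MIPE set at 11-point and NPC set at 8-point dilutions; viability scored by ATP-based luminescence at 48 hours.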

[3] = qHTS of pediatric cancer cell lines to identify multiple opportunities for drug repurposing: Primary screen for NB-EBc1 cells (AID 1347095)
Outline: as §1

[4] = qHTS of pediatric cancer cell lines to identify multiple opportunities for drug repurposing: Primary screen for Saos-2 cells (AID 1347097); also: nearly all actives have a fitted effect of over 40% in size; also: potency is read from the fitted curve at half-maximal effect
Outline: as §1

[5] = qHTS of pediatric cancer cell lines to identify multiple opportunities for drug repurposing: Primary screen for SK-N-SH cells (AID 1347098); also: nearly all actives have a fitted effect of over 65% in size; also: potency is read from the fitted curve at half-maximal effect
Outline: (§2)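 Cells (500-1,000/well) rested 5 h, then received compounds for 48 h; metabolically active cells were measured by CellTiter-Glo luminescence. Final concentrations spanned up to 46 µM (MIPE, 11-point) or 0.59 nM-46 µM (NPC, 8-point) in primary screens, 11-point in follow-ups.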

[6] = qHTS of pediatric cancer cell lines to identify multiple opportunities for drug repurposing: Primary screen for NB1643 cells (AID 1347099); also: nearly all actives have a fitted effect of over 50% in size; also: potency is read from the fitted curve at half-maximal effect
Outline: as §1

[7] = qHTS of pediatric cancer cell lines to identify multiple opportunities for drug repurposing: Primary screen for LAN-5 cells (AID 1347100)
Outline: (§3)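 Cells (500-1,000/well) in growth media were settled 5 h at 37 degrees C, then given compounds for 48 h. Viability was read as CellTiter-Glo luminescence. Primary runs used MIPE at 11 points (0.78 nM-46 µM) and NPC at 8 points (0.59 nM-46 µM); follow-ups used 11 points.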

[8] = qHTS of pediatric cancer cell lines to identify multiple opportunities for drug repurposing: Primary screen for BT-12 cells (AID 1347101); also: nearly all actives have a fitted effect of over 25% in size; also: potency is read from the fitted curve at half-maximal effect
Outline: as §2

[9] = qHTS of pediatric cancer cell lines to identify multiple opportunities for drug repurposing: Primary screen for Rh18 cells (AID 1347102); also: nearly all actives have a fitted effect of over 65% in size; also: potency is read from the fitted curve at half-maximal effect
Outline: as §3

[10] = qHTS of pediatric cancer cell lines to identify multiple opportunities for drug repurposing: Primary screen for U-2 OS cells (AID 1347096); also: nearly all actives have a fitted effect of over 50% in size; also: potency is read from the fitted curve at half-maximal effect
Outline: as §3

Measured: Potency

Cc1ccc2ccc(Cl)cc2n1
not listed: [10]
inactive: all other assays above

Cc1cccc(C)c1NC(=O)c1cc(S(N)(=O)=O)c(Cl)cc1O
not listed: [10]
inactive: all other assays above

COc1cc(S(N)(=O)=O)cc(C(=O)O)c1OC
not listed: [9] | [10]
inactive: all other assays above

CCCCCCCCCCCC[N+](C)(C)Cc1ccccc1
inactive: [3]
active: [1] 2.66 µM | [2] 15.5 µM | [4] 4.73 µM | [5] 15.4 µM | [6] 6.68 µM | [8] 4.37 µM | [9] 2.11 µM

Cc1ccccc1N1CCN(CCc2nnc3n2CCCC3)CC1
not listed: [10]
inactive: all other assays above

O=C(c1ccccc1)c1ccccc1
not listed: [4] | [10]
inactive: all other assays above

O=C(O)CNC(=O)CNC(=O)CNC(=O)CSC(=O)c1ccccc1
not listed: [6] | [10]
inactive: all other assays above

CCc1cc2cc(OC)c(OC)cc2c(Cc2ccccc2)n1
inactive: [1] | [2] | [10] | [4] | [6] | [9]

CCN(CC)CC(=O)OCC(=O)[C@@]1(O)CC[C@H]2[C@@H]3CCC4=CC(=O)CC[C@]4(C)[C@H]3[C@@H](O)C[C@@]21C
not listed: [3] | [8]
inactive: all other assays above

CO[C@@H]1[C@@H](O[C@@H]2O[C@H](C)[C@@H](O[C@H]3C[C@@](C)(O)[C@@H](O)[C@H](C)O3)[C@H](N(C)C)[C@H]2O)[C@@H](CC=O)C[C@@H](C)[C@@H](O[C@@H]2CC[C@H](N(C)C)[C@@H](C)O2)/C=C/C=C/C[C@@H](C)OC(=O)C[C@H]1OC(C)=O
inactive: [1] | [2] | [10] | [4] | [6] | [9]

CC1CCCCN1CCCOC(=O)c1ccc(OC2CCCCC2)cc1 (configuration not stated)
inactive: [1] | [2] | [3] | [6] | [7] | [9]

CCOc1ccccc1OCC1CNCCO1 (configuration not stated)
not listed: [3] | [4] | [9]
inactive: all other assays above

COCCc1ccc(OCC2CO2)cc1 (configuration not stated)
not listed: [3] | [6]
inactive: all other assays above

C[N+](C)(CCOc1ccccc1)Cc1cccs1
not listed: [3] | [7]
inactive: all other assays above

N=C(N)c1ccc(OCCCOc2ccc(C(=N)N)cc2)cc1
active: [8] 2.19 µM
not listed: [3] | [5]
inactive: all other assays above

COc1ccc(CCC(C)=O)cc1
not listed: [3] | [5] | [6]
inactive: all other assays above

O=C(O)CCCC[C@@H]1SC[C@@H]2NC(=O)N[C@@H]21
not listed: [3] | [4]
inactive: all other assays above

CN(C)CCN(Cc1ccsc1)c1ccccn1
not listed: [3] | [7]
inactive: all other assays above

COc1cc(NS(=O)(=O)c2ccc(N)cc2)nc(C)n1
not listed: [3] | [7]
inactive: all other assays above

COc1cc2c(cc1OC)CN(C(=O)[C@H](C)N[C@@H](CCc1ccccc1)C(=O)O)[C@H](C(=O)O)C2
inactive: [1] | [2] | [10] | [4] | [8] | [9]

CCOC(=O)Cn1cccc1-c1nc(-c2ccc(OC)cc2)c(-c2ccc(OC)cc2)s1
not listed: [3]
inactive: all other assays above

O=C1CCCc2c(O)cccc21
not listed: [3] | [8]
inactive: all other assays above

OC1(c2ccc(Cl)c(C(F)(F)F)c2)CCN(CCCC(c2ccc(F)cc2)c2ccc(F)cc2)CC1
active: [1] 6.68 µM | [2] 11 µM | [10] 21.1 µM | [4] 11.9 µM | [5] 24.4 µM | [8] 21.9 µM | [9] 23.7 µM
